Test results from ChEMBL document CHEMBL3433997, “St. Jude Leishmania screening dataset” (2016).

Experiments:
Type in all cases: functional
[1] = biological target: Solute carrier family 2, facilitated glucose transporter member 1 (Homo sapiens) (UniProt P11166); experiment: ST_JUDE_LEISH: Cytotoxicity at 2uM final concentration against transgenic Leishmania Mexicana promastigotes LmGLUT1 that are glucose transport deficient and complemented with the human glucose transporter GLUT1. Activity is measured by DNA content using SYBR green in vitro
[2] = biological target: Hexose transporter 1 (Plasmodium falciparum) (UniProt O97467); experiment: ST_JUDE_LEISH: Cytotoxicity at 2uM final concentration against transgenic Leishmania Mexicana promastigotes LmPfHT that are glucose transport deficient and complemented with the Plasmodium falciparum hexose transporter. Activity is measured by DNA content using SYBR green in vitro
[3] = biological target: Glucose transporter (Leishmania mexicana) (UniProt O61059); experiment: ST_JUDE_LEISH: Cytotoxicity at 2uM final concentration against transgenic Leishmania Mexicana promastigotes LmGT2 that are glucose transport deficient and complemented with the L. Mexicana glucose transporter 2. Activity is measured by DNA content using SYBR green in vitro

Solute carrier family 2, facilitated glucose transporter member 1 (Homo sapiens), sequence (P11166 whole entry): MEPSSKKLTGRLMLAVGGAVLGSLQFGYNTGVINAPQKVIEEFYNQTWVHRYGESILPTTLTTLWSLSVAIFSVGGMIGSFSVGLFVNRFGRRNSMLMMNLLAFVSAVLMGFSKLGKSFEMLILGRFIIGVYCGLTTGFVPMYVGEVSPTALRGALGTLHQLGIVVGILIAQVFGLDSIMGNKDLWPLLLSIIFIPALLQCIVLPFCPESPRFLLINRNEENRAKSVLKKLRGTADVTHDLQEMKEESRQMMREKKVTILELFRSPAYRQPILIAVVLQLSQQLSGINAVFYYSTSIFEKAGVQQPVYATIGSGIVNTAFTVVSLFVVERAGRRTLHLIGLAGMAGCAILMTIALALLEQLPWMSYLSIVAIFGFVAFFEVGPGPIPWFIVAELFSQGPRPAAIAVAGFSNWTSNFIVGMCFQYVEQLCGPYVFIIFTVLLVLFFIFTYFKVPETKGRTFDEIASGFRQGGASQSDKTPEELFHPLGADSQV

Compound | inhibition [1] | inhibition [2] | inhibition [3]
COc1cc2nc(Nc3ccc(Oc4ccccc4)cc3)nc(Nc3ccc(Oc4ccccc4)cc3)c2cc1OC | 6.52% | 3.92% | 6.04%
COc1ccc2[nH]c(C)cc(=NN=Cc3cc(C)ccc3O)c2c1 | 13.1% | 11.2% | 8.77%
Oc1ccc(CCCNc2nc(NCc3ccccc3-c3ccccc3)nc(N3CCNCC3)n2)cc1 | -0.81% | -2.76% | 1.36%
COC(=O)c1cccc(CNCc2cccc(-c3ccc(-c4nc5ccccc5[nH]4)cc3)c2)c1 | 5.57% | 5.76% | 2.19%
O=C(C=Cc1ccc(Cl)c(Cl)c1)NCCCCCN1CCCC(CCCNC(=O)C2CC2c2ccccc2)C1 (centres undefined) | 2.64% | 0.94% | 1.66%
CC1(C)N=C(N)N=C(N)N1c1cc(Cl)c(Cl)c(Cl)c1 | 1.4% | 0.23% | 2.36%
COc1cc(NC(=O)C(c2ccc(Cl)cc2)C(C)C)cc(OC)c1OC (centres undefined) | 2.52% | 1.79% | 5.89%
COC(=O)c1cc(OC)c(OC)cc1NC(=O)NC12CC3CC(CC(C3)C1)C2 | 4.1% | 2.13% | 1.18%
Cc1nc2ccccc2c(=O)n1/N=C/c1ccccc1[N+](=O)[O-] | 3% | 1.45% | 2.65%
Oc1ccc(-c2ccccc2)cc1CNC1CCCCC1 | 2.86% | 0.92% | 2.38%
O=C(c1cnn(-c2ccccc2)c1C(F)(F)F)N1CCN(c2ccnc3cc(Cl)ccc23)CC1 | 1.81% | 1.39% | 2.15%
Cn1ccnc1Sc1ncccc1[N+](=O)[O-] | -2.32% | 0.92% | 1.8%
CC(C)(C)OC(=O)Nc1cccc(-c2csc(NC(=N)N)n2)c1 | 0.85% | 0.42% | -0.52%
